# From PubChem BioAssay
# The full list was thinned out, with hits kept by preference.
# DT40 TDP1 no CPT: qHTS for Inhibitors of human tyrosyl-DNA phosphodiesterase 1 (TDP1): qHTS in cells in absence of CPT. DT40 Tdp1-/- hTDP1 cells, no CPT, ATP luminescence, 48 h. Potency, µM (series often up to 46.2 µM), for the others: at the highest dose activity change, negative = growth inhibition, most hits filed as inhibitors. 420,000 tested, 15% active; note: potency is the fitted concentration of half-maximal effect; nearly all actives have a fitted effect of over 55% in size
#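 No-CPT arm: Tdp1-/-;hTDP1 DT40 cells (400/well) plus compounds, incubated ≥48 hr at 37 °C. Readout CellTiter-Glo luminescence.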
# HT1080NT lethal: kills 2HG-producing HT-1080-NT fibrosarcoma cells; HT-1080-NT fibrosarcoma viability, CellTiter-Glo ATP luminescence, 48 h; Potency, µM (top dose mostly 46.1 µM), inactives show at the highest dose activity, negative = less viability, hits mostly cytotoxic; 360,000 tested, 1.6% active; AID 686970;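 note: NT is the 2HG producing partner of a matched IDH1 knockdown line; potency is the fitted concentration of half-maximal effect; 0% = DMSO-treated cells and -100% = media-only wells without cells; nearly all actives have a fitted effect of over 55% in size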
#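 HT-1080-NT fibrosarcoma cells (2HG-overproducing), 750 cells/well in RPMI with 5% FBS, dosed after 2 h and incubated 48 h at 37C. CellTiter-Glo luminescence normalized to DMSO and no-cell wells; concentration-response curves fitted and classed.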
# TDP1 cell CPT: growth inhibition of DT40 Tdp1-/-;hTDP1 cells with camptothecin (screen for TDP1 inhibitors); chicken DT40 Tdp1-/-;hTDP1 cells + 20 nM CPT, ATP luminescence, 48 h; Potency, µM (series often up to 46.2 µM), inactives show at the highest dose activity change, negative = growth inhibition, most hits filed as inhibitors; 420,000 tested, 12% active; note: potency is the fitted concentration of half-maximal effect; nearly all actives have a fitted effect of over 55% in size
#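 Cell growth measured by CellTiter-Glo luminescence after a minimum 48 h, 37 C compound exposure with 20 nM CPT in Tdp1-knockout DT40 cells stably expressing hTDP1, seeded 400/well; qHTS titration format.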
# IL1B secr inh: inhibitors of inflammasome signaling (IL-1 beta secretion). THP-1 LPS/ATP IL-1B secretion, AlphaLISA, 16 h; active compounds read low. activity change, % at 57.5 µM. 360,000 tested, 4.7% active. AID 743279; in the data active = activity change below about -50%; inconclusive = mostly about -30% to -49%
#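 Secreted IL-1B measured by AlphaLISA bead assay after 16 h compound exposure of THP-1 cells; compounds (final up to 57.5 uM) added 1 h before LPS (250 ng/mL) and ATP (1.25 mM) stimulation; lower signal means less secretion.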
# 12-LOX inh: ALOX12 (human) lipoxygenase inhibition; P18054; purified 12hLO, xylenol orange hydroperoxide absorbance; Potency, µM (doses to about 108 µM), without a hit: at the highest dose activity change, negative = inhibition, most hits filed as inhibitors; 580,000 tested, 1.1% active; AID 1671190; note: potency is the fitted concentration of half-maximal effect
# Target sequence (P18054 whole entry, looked up): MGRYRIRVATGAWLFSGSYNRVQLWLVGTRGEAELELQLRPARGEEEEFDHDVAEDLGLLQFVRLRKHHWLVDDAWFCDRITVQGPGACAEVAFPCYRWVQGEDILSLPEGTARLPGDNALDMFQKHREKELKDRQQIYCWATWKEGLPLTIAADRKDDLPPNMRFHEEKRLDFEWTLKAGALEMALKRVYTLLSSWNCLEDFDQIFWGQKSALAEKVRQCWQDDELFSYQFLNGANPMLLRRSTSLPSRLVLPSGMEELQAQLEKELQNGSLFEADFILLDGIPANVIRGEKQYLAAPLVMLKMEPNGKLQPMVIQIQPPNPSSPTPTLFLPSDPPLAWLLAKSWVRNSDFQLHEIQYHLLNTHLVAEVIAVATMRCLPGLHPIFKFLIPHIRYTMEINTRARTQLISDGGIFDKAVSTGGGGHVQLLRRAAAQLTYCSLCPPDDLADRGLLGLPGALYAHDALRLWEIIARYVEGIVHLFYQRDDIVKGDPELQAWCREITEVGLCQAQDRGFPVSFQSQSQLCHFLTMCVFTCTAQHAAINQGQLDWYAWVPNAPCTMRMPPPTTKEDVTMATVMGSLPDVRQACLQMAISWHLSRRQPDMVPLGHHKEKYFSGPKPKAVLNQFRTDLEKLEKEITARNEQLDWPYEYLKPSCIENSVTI
#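 Purified human 12hLO (150 nM final) in 25 mM Hepes, 0.01% Triton X-100, pH 7.0 was preincubated 15 min at room temperature with compound. Then 40 uM arachidonic acid was added, 30 min. Hydroperoxide was read by Fe-XO absorbance ratio 573/405 nm.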
# HT1080 IDH1KD tx: toxicity to HT-1080 IDH1 knockdown cells (counter line); AID 686971; HT-1080 IDH1 knockdown viability, ATP luminescence, 48 h; Potency, µM (top dose mostly 46.1 µM), without a hit: top-dose activity, negative = toxicity, actives largely listed as cytotoxic; 360,000 tested, 2% active;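 note: potency is the fitted concentration of half-maximal effect; 0% = DMSO wells and -100% = cell-free medium wells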
#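 Using the IDH1-knockdown HT-1080 line run in the same batch and compound series as the NT line, viability after 48 h at 37 °C was determined by CellTiter-Glo luminescence and expressed as % activity.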
# * = called active by the depositor; u = inconclusive; x = no result shown; [ ] = remark or other dose. Unless noted, calls come from the whole dose curve; as a rule, active = well fitted curve in the direction sought with a large enough effect; inconclusive = small, poorly fitted or top-dose-only effect, or another doubt; inactive = no such curve, though single readings can be large; an effect the other way counts as inactive or inconclusive. Unless noted, % is set by controls: 0 for no effect and ±100 for the full control effect.
SMILES,DT40 TDP1 no CPT,HT1080NT lethal,TDP1 cell CPT,IL1B secr inh,12-LOX inh,HT1080 IDH1KD tx
Cn1ccnc1C(O)c1cc2n(n1)CCN(c1ncnc3nc[nH]c13)C2 (stereo not given),x,x,x,x,58%,x
O=c1[nH]c2ccccc2cc1-c1nnn(-c2ccc(Cl)c(Cl)c2)n1,u,2%,7.3µM*,4,u,1%
COc1ccc(S(=O)(=O)N(C)c2nc3ccccc3n3c(CC(C)C)nnc23)cc1,21µM*,-26%,26µM*,21,-24%,-2%
CN(C)C[C@@H]1CN(Cc2ccncc2)C[C@H]1NC(=O)c1ccc2c(c1)OCO2,x,x,x,x,28%,x
COc1ccc(/C=N/Nc2nc(Nc3ccccc3)nc(N3CCCC3)n2)cc1,u,-7%,u,-10,-32%,7%
COCCOC(=O)c1c(C)n(C)c2ccc(OC(=O)c3ccccc3OC)cc12,16µM*,-2%,-24%,-11,20%,2%
CC(C)C[C@@H](CN1CCC[C@@H]1CN1C(=S)NC[C@@H]1Cc1ccccc1)N1C[C@H](Cc2ccc(O)cc2)N(CC2CCCCCC2)C1=S,18µM*,u,13µM*,-15,-26%,18µM*
CCN(CC)c1ccc(/C=C2\C(=O)N(c3nnc(C)c(=O)[nH]3)N=C2C)cc1,18µM*,u,13µM*,-98*,-16%,u
COc1ccc(OC)c2sc(N(CCN(C)C)C(=O)c3ccc4ccccc4c3)nc12,u,11%,u,-27,u,-4%
Brc1ccc([C@H]2C=C[C@H]3CCCN4CC[C@H]2[C@@H]3[C@]42CO2)cc1,12µM*,-12%,18µM*,u,u,-23%
COc1ccccc1-c1nnc(NC(=O)C(C)SC2=NCCS2)s1 (stereo not given),u,-12%,21µM*,u,13%,0%
COc1cc2c(cc1OC)-c1c(c(C(=O)N3CCCC3)nn1-c1ccccc1F)C2,x,x,x,x,-8%,x
O=C(Cn1ccnc1)N1CCC(N2C(=O)C3(CCCCC3)C2c2ccncc2)CC1 (stereo not given),x,x,x,x,36%,x
COc1ccc2c(c1)c(=O)c(C(=O)c1ccc(C)cc1)cn2CC(=O)Nc1ccc(F)cc1,16µM*,-25%,u,-15,-7%,-24%
CCOc1ccc2[nH]cc(C(=O)NCCc3ccccc3)c(=O)c2c1,u,-20%,u,-54*,22%,-2%
O=C(c1[nH]c(C(F)(F)F)nc1-c1ccccc1)N1CCN(c2ccc(C(F)(F)F)cn2)CC1,u,-8%,-25%,24,3%,-12%
COc1ccccc1N1CCN(CC(=O)Nc2ccccc2C(=O)NC(C)c2ccccc2)CC1 (stereo not given),18µM*,14%,15µM*,-10,0%,-2%
CCOC(=O)N1CCC2(CC1)C(C(=O)C13CC4CC(CC(C4)C1)C3)C2(C#N)C#N (stereo not given),u,-3%,u,-54*,0%,-1%
Cc1cccc(C(=O)N2CCC3(CC2)OCC(C(=O)NC2CC2)N3C(=O)c2cccc(C)c2)c1 (stereo not given),x,x,x,x,-1%,x
O=C(COC(=O)C1(c2ccccc2F)CCCC1)NCc1ccc2c(c1)OCO2,u,1%,u,-73*,-20%,-20%
CCc1[nH]c2c(CNC(=O)C3(C)CCCCO3)cc(F)cc2c1C (stereo not given),x,x,x,x,13%,x
CC1(C(=O)NCC2CCOCC2)Cc2c(-c3cccc(C(F)(F)F)c3)ccnc2O1 (stereo not given),3.3µM*,u,5.2µM*,72,2%,3.7µM*
